In PubChem BioAssay (NCI):
Compounds without any hit were thinned out: in the full panel of roughly 83,000, 20% have a hit.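 Compound tested at a single concentration for 48 hours in 96-well plates; a percent growth value below 10 was scored as active.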 Active and inactive are the calls of the source.

Key:
Assay in all cases: NCI-60 one-dose screen, 48 h (100 = growth as untreated, 0 = no growth, -100 = all killed)
Settings in all cases: 10 µM unless noted
HCT-15 colon = tested on: HCT-15 colon
HT29 colon = tested on: HT29 colon
SNB-75 CNS = tested on: SNB-75 CNS
SNB-19 CNS = tested on: SNB-19 CNS
U251 CNS = tested on: U251 CNS
PC-3 prostate = tested on: PC-3 prostate
SK-MEL-5 melanoma = tested on: SK-MEL-5 melanoma
UACC-62 melanoma = tested on: UACC-62 melanoma
LOX IMVI melanoma = tested on: LOX IMVI melanoma
SK-MEL-28 melanoma = tested on: SK-MEL-28 melanoma
SK-MEL-2 melanoma = tested on: SK-MEL-2 melanoma
EKVX NSCLC = tested on: EKVX NSCLC
SN12C renal = tested on: SN12C renal
UO-31 renal = tested on: UO-31 renal
TK-10 renal = tested on: TK-10 renal
ACHN renal = tested on: ACHN renal
CAKI-1 renal = tested on: CAKI-1 renal
A498 renal = tested on: A498 renal
CCRF-CEM leukemia = tested on: CCRF-CEM leukemia
MOLT-4 leukemia = tested on: MOLT-4 leukemia

Measured: growth

COc1cc(C2CC(c3ccc(SC)cc3)=NN2C(C)=O)cc(OC)c1OC (stereo not drawn)
inactive: HCT-15 colon 47.5% | HT29 colon 21.9% | SNB-75 CNS 11.9% | SNB-19 CNS 74.3% | U251 CNS 62.7% | PC-3 prostate 58.3% | SK-MEL-5 melanoma 70.2% | UACC-62 melanoma 57.9% | LOX IMVI melanoma 62.3% | SK-MEL-28 melanoma 75.3% | SK-MEL-2 melanoma 65.5% | EKVX NSCLC 74.5% | SN12C renal 91.4% | UO-31 renal 71.2% | TK-10 renal 86.2% | ACHN renal 89.3% | CAKI-1 renal 65.5% | A498 renal 68.1% | CCRF-CEM leukemia 52.9%

CCOC(=O)Nc1ccc(-c2nc(-c3cccc(OCCN4CCOCC4)c3)c(-c3ccnc(Br)c3)[nH]2)cc1
active: HT29 colon 8.48% | SNB-75 CNS 3.74%
inactive: HCT-15 colon 11% | SNB-19 CNS 50.6% | U251 CNS 26.5% | PC-3 prostate 26.2% | SK-MEL-5 melanoma 38.1% | UACC-62 melanoma 32.9% | LOX IMVI melanoma 14.1% | SK-MEL-28 melanoma 30.6% | SK-MEL-2 melanoma 40.2% | EKVX NSCLC 61.1% | SN12C renal 59.9% | UO-31 renal 21.5% | TK-10 renal 87.4% | ACHN renal 43.9% | CAKI-1 renal 51.3% | A498 renal 49.9% | CCRF-CEM leukemia 26.4%

CC(C)n1cnc2c(Nc3cccc(Cl)c3)nc(N[C@H]3CCCC[C@@H]3N)nc21
inactive: HCT-15 colon 58.1% | HT29 colon 11.3% | SNB-75 CNS 32.8% | SNB-19 CNS 59.7% | U251 CNS 57.3% | PC-3 prostate 54.3% | SK-MEL-5 melanoma 53.3% | UACC-62 melanoma 68.3% | LOX IMVI melanoma 45.2% | SK-MEL-28 melanoma 61.7% | SK-MEL-2 melanoma 78.3% | EKVX NSCLC 54.1% | SN12C renal 50.6% | UO-31 renal 31.7% | TK-10 renal 67.4% | ACHN renal 29.9% | CAKI-1 renal 49.5% | A498 renal 94.9% | CCRF-CEM leukemia 66.6%

CCN(CC)c1ccc(C2=NN(C(C)=O)C(c3cc(OC)c(OC)c(OC)c3)C2)cc1 (stereo not drawn)
active: HT29 colon 8.86% | UO-31 renal -19% | A498 renal -22.1%
inactive: HCT-15 colon 12.8% | SNB-75 CNS 17.8% | SNB-19 CNS 40.1% | U251 CNS 18.7% | PC-3 prostate 20.4% | SK-MEL-5 melanoma 23.4% | UACC-62 melanoma 13.1% | LOX IMVI melanoma 31.5% | SK-MEL-28 melanoma 51.8% | SK-MEL-2 melanoma 31.8% | EKVX NSCLC 29.8% | SN12C renal 38.5% | TK-10 renal 39.9% | ACHN renal 40.3% | CAKI-1 renal 21% | CCRF-CEM leukemia 12.6%

COc1ccc2c(c1)c(-c1ccc(-c3cn(C)c4ccc(OC)cc34)o1)cn2C
inactive: HCT-15 colon 56.2% | HT29 colon 72.7% | SNB-75 CNS 71.4% | SNB-19 CNS 33.3% | U251 CNS 15% | UACC-62 melanoma 12.4% | LOX IMVI melanoma 53.2% | SK-MEL-28 melanoma 83.6% | SK-MEL-2 melanoma 45% | EKVX NSCLC 46.1% | SN12C renal 75.8% | TK-10 renal 83.3% | ACHN renal 36.3% | CAKI-1 renal 37.2% | A498 renal 85.3% | CCRF-CEM leukemia 61.8%
active: PC-3 prostate 3% | SK-MEL-5 melanoma -2.83% | UO-31 renal -8.28%

Cc1ccc2sc3c(NCCCN)nc4ccccc4c3c(=O)c2c1
inactive: SNB-75 CNS 78.1% | SNB-19 CNS 74.6% | PC-3 prostate 65.4% | SK-MEL-5 melanoma 90.6% | UACC-62 melanoma 94.1% | SK-MEL-28 melanoma 95.3% | SK-MEL-2 melanoma 107% | EKVX NSCLC 82.7% | SN12C renal 69.2% | UO-31 renal 47.1% | TK-10 renal 85.2% | ACHN renal 20.6% | A498 renal 44.6%
active: HCT-15 colon -12.2% | HT29 colon -47.4% | U251 CNS 6.32% | LOX IMVI melanoma -97.7% | CAKI-1 renal -6.43% | CCRF-CEM leukemia 5.2%

O=C(Cc1ccc(F)c(Cl)c1)Nc1cc(C2(C(F)(F)F)CC2)nn1CC1CCCCC1
active: HCT-15 colon 5.75% | HT29 colon 8.71% | SNB-75 CNS -8.19% | U251 CNS 1.68% | PC-3 prostate 0.348% | SK-MEL-5 melanoma -74.5% | UACC-62 melanoma 0.508% | SK-MEL-2 melanoma -48.8% | EKVX NSCLC 3.93% | SN12C renal 6.18% | UO-31 renal -3.33% | TK-10 renal 3.08% | ACHN renal -7.99% | CAKI-1 renal -14.3% | A498 renal -33.2%
inactive: SNB-19 CNS 14.7% | LOX IMVI melanoma 11.6% | SK-MEL-28 melanoma 19.7% | CCRF-CEM leukemia 20.1%

Cc1ccc(-c2nc(N3CCN(C(=O)Nc4ccc(Cl)c(C(F)(F)F)c4)CC3)c3ccccc3n2)cc1
inactive: HCT-15 colon 70.3% | HT29 colon 75.2% | SNB-75 CNS 66.2% | SNB-19 CNS 86% | U251 CNS 79.6% | PC-3 prostate 49.6% | SK-MEL-5 melanoma 84.3% | UACC-62 melanoma 70% | LOX IMVI melanoma 65.4% | SK-MEL-28 melanoma 89.2% | SK-MEL-2 melanoma 96.5% | EKVX NSCLC 79.4% | SN12C renal 74.8% | UO-31 renal 53.6% | TK-10 renal 93.7% | ACHN renal 71.5% | CAKI-1 renal 53.6% | A498 renal 45.9% | CCRF-CEM leukemia 65.8%

Oc1ccc(-c2nc3ccc4[nH]ncc4c3c3c2CCCC3)c2cccnc12
active: HCT-15 colon 4.75% | SNB-75 CNS -23.1% | U251 CNS -4.46% | PC-3 prostate 7.83% | SK-MEL-5 melanoma -4.91% | UACC-62 melanoma -11.5% | LOX IMVI melanoma 3.42% | SK-MEL-2 melanoma 5.36% | EKVX NSCLC -23.1% | SN12C renal 4.02% | UO-31 renal -30.4% | ACHN renal 2.65% | CAKI-1 renal -25.7% | A498 renal -25.7% | CCRF-CEM leukemia 4.86%
inactive: HT29 colon 12.1% | SNB-19 CNS 13.7% | SK-MEL-28 melanoma 13.3% | TK-10 renal 17.4%

Cc1c(C(=O)NCCN2CCOCC2)cn2ncnc(Oc3ccc(NC(=O)Nc4ccc(Cl)c(C(F)(F)F)c4)cc3)c12
inactive: HCT-15 colon 21.8% | SNB-75 CNS 22.4% | SNB-19 CNS 20% | U251 CNS 14.5% | PC-3 prostate 11.4% | UACC-62 melanoma 14.8% | SK-MEL-28 melanoma 16.1% | EKVX NSCLC 25.2% | SN12C renal 21.2% | UO-31 renal 52.7% | TK-10 renal 32.2% | ACHN renal 13.6% | CAKI-1 renal 30.3%
active: HT29 colon 7.93% | SK-MEL-5 melanoma 6.48% | LOX IMVI melanoma -50.5% | SK-MEL-2 melanoma -20.8% | A498 renal -5.16% | CCRF-CEM leukemia 9.09% | MOLT-4 leukemia -3.35%

CCOC(=O)c1nc(Nc2ccc(C(C)=O)cc2)sc1C
inactive: HCT-15 colon 96.8% | HT29 colon 97.5% | SNB-75 CNS 89.7% | SNB-19 CNS 95.9% | U251 CNS 101% | PC-3 prostate 99.5% | SK-MEL-5 melanoma 100% | UACC-62 melanoma 95.1% | LOX IMVI melanoma 99.9% | SK-MEL-28 melanoma 102% | SK-MEL-2 melanoma 106% | EKVX NSCLC 97.8% | SN12C renal 104% | UO-31 renal 91.8% | TK-10 renal 97.9% | ACHN renal 101% | CAKI-1 renal 94.7% | A498 renal 75.1% | CCRF-CEM leukemia 99.9%

Oc1c(I)cc(I)cc1CNCCCN(Cc1ccccn1)Cc1ccccn1
active: HCT-15 colon -37.7% | HT29 colon -12.9% | SNB-75 CNS -89% | SNB-19 CNS 2.67% | U251 CNS -12.9% | PC-3 prostate -55.5% | SK-MEL-5 melanoma -96.9% | UACC-62 melanoma -55.5% | LOX IMVI melanoma -91.7% | SK-MEL-28 melanoma -33.8% | SK-MEL-2 melanoma -30.9% | EKVX NSCLC -85.6% | SN12C renal -50.1% | UO-31 renal -100% | TK-10 renal -78.5% | ACHN renal -100% | CAKI-1 renal -96.1% | A498 renal -98.4% | CCRF-CEM leukemia 3.65% | MOLT-4 leukemia -10.5%

COc1ccc(OC)c(/C=C/c2nnc(Nc3ccccc3)o2)c1
inactive: HCT-15 colon 90.5% | HT29 colon 93.6% | SNB-75 CNS 82.1% | SNB-19 CNS 96.9% | U251 CNS 98% | PC-3 prostate 93.8% | SK-MEL-5 melanoma 90% | UACC-62 melanoma 92.1% | LOX IMVI melanoma 99.5% | SK-MEL-28 melanoma 108% | SK-MEL-2 melanoma 95% | EKVX NSCLC 89.9% | SN12C renal 90.1% | UO-31 renal 94.5% | TK-10 renal 92.5% | ACHN renal 97.2% | CAKI-1 renal 78.3% | A498 renal 73.7% | CCRF-CEM leukemia 87.2%

COc1cc(/C=C/c2c(C(C)=O)c(C)nc3ccccc23)cc(OC)c1OC
active: SNB-75 CNS -34.5% | A498 renal -23.8%
inactive: HCT-15 colon 25.4% | HT29 colon 17.6% | SNB-19 CNS 39.4% | U251 CNS 39% | PC-3 prostate 32.5% | SK-MEL-5 melanoma 31.4% | UACC-62 melanoma 39.8% | LOX IMVI melanoma 38.9% | SK-MEL-28 melanoma 53.9% | SK-MEL-2 melanoma 47.9% | EKVX NSCLC 52.4% | SN12C renal 35.3% | UO-31 renal 36.7% | TK-10 renal 78.8% | ACHN renal 37.6% | CAKI-1 renal 24.7% | CCRF-CEM leukemia 21.3%

CS(=O)(=O)N(c1cc(-c2ccc3ncnc(Nc4ccc(F)c(Cl)c4)c3c2)cnc1Cl)S(C)(=O)=O
active: SNB-75 CNS -4.86% | A498 renal -30.8% | MOLT-4 leukemia 6.91%
inactive: HCT-15 colon 29.5% | HT29 colon 31.5% | SNB-19 CNS 50% | U251 CNS 38.2% | PC-3 prostate 34.8% | SK-MEL-5 melanoma 31.3% | UACC-62 melanoma 10.3% | LOX IMVI melanoma 32.2% | SK-MEL-28 melanoma 23.5% | SK-MEL-2 melanoma 27.3% | EKVX NSCLC 26.3% | SN12C renal 31.6% | UO-31 renal 17.1% | TK-10 renal 19% | ACHN renal 35.5% | CAKI-1 renal 31.9% | CCRF-CEM leukemia 18.4%
